# Pf growth 48h – P. falciparum growth inhibition at 48 hours (one generation); P. falciparum luciferase growth in erythrocytes, 48 h; Potency, µM (series often up to 28.7 µM), without a hit: at the top dose activity change, negative = inhibition, most hits filed as inhibitors; 5.9% of 310,000 active
#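 Read-out is firefly luciferase luminescence from an integrated reporter in P. falciparum, so falling signal marks reduced parasite growth. Infected erythrocytes were at 2% hematocrit and 0.1% parasitemia (final) in Albumax-supplemented RPMI 1640.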
# AmpC no deterg – blocks E. coli AmpC beta-lactamase in detergent-free assay | P00811 | AmpC nitrocefin hydrolysis, absorbance 480 nm, 0.0001% Triton | AID 485341 | Potency, µM (highest dose often 57.1 µM), inactives show top-dose activity change, negative = inhibition, actives largely listed as inhibitors | 0.52% of 330,000 active;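 further: plate controls were no compound for no effect and no enzyme for full effect; nearly all actives have a fitted effect of over 20% in size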
# Target sequence (P00811 whole entry, looked up): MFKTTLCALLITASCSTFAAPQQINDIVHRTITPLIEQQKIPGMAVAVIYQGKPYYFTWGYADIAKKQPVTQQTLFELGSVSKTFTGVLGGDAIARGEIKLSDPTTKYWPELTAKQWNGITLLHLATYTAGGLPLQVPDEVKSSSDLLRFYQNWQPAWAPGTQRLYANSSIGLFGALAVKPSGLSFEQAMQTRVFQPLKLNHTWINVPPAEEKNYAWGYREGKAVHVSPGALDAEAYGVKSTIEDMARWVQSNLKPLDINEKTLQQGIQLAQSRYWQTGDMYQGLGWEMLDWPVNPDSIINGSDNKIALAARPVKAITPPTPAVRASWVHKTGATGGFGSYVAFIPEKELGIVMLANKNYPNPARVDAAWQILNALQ
#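 20 mM phosphate pH 7.0 + 0.01% (detergent screen) or 0.0001% Triton X-100; 5.3 nM AmpC reagent; cpd preinc 15 min RT; nitrocefin (800 uM stock) to start; A480 q20 s × 4 min; Activity was normalised to no-enzyme and no-compound control wells.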
# Pf growth 96h – P. falciparum growth inhibition at 96 hour, primary screen for plastid delayed-death inhibitors; P. falciparum luciferase reporter growth, 96 h; Potency, µM (top dose mostly 28.7 µM), without a hit: at the highest dose activity change, negative = inhibition, hits mostly inhibitors; 6.9% of 320,000 active
#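 Luminescence readout: decreased luciferase signal marks inhibited growth of reporter-expressing P. falciparum in infected red cells (2% hematocrit, 0.05% parasitemia final), exposed to compound two generations (96 h, 37 C, 5% CO2).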
# HCV inh – blocks hepatitis C virus | Huh7.5.1 HCVcc-Cre infection, luciferase reporter, 44 h | Potency, µM (doses to about 41.8 µM), for inactives: at the highest dose activity change, negative = inhibition, actives largely listed as inhibitors | 3.4% of 340,000 active | AID 651820
#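 Cells seeded at 1,000/well and cultured 4 h, then compounds added followed by HCVcc-Cre virus (~0.5 moi). After 44 h further culture, luciferase substrate was added, plates held 15 min at room temperature, and luminescence read for 15 sec.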
# AMA1 RON2 block – disrupts binding of P. falciparum AMA1 to RON2 | AlphaScreen AMA1-biotinylated RON2 peptide binding | Potency, µM (top dose mostly 58.2 µM), for inactives: top-dose activity change, negative = inhibition, actives largely listed as inhibitors | 0.2% of 360,000 active;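 further: 0% = vehicle wells and -100% = peptide control; nearly all actives have a fitted effect of over 45% in size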
#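 AMA1 (3D7) with his tag at 25 nM final met compounds first, then biotinylated RON2 peptide at 25 nM; detection used donor plus acceptor beads, 10 µg/mL apiece, read by AlphaScreen after 30 min at room temperature.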
# AmpC inh detg – blocks E. coli AmpC beta-lactamase in detergent assay. AmpC hydrolysis of nitrocefin, absorbance 480 nm, 0.01% Triton. 0.041% of 370,000 active. Potency, µM (series often up to 114 µM), without a hit: top-dose activity change, negative = inhibition, most hits filed as inhibitors. AID 485294. P00811;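 further: 0% = no-compound wells and -100% = no-enzyme wells; nearly all actives have a fitted effect of over 25% in size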
#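 20 mM phosphate pH 7.0 + 0.01% (detergent screen) or 0.0001% Triton X-100; 5.3 nM AmpC reagent; cpd preinc 15 min RT; nitrocefin (800 uM stock) to start; A480 q20 s × 4 min; Activity was normalised to no-enzyme and no-compound control wells.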
# * hit, by the source's call; ? = inconclusive; . = no result given; ! = not active in a repeat; [ ] = dose if it differs, or a comment. Shown are actives, neighbours in structure and some others; about 11% of the full set was active somewhere. The call rests on the fitted dose curve; in most records, active means well fitted curve in the direction sought with a large enough effect; inconclusive means small, poorly fitted or top-dose-only effect, or another doubt; inactive means no such curve, though single readings can be large; an effect the other way counts as inactive or inconclusive. Unless noted, on the % scale 0 is the no-effect control and ±100 the full control effect; potency means the concentration at half of the fitted maximal effect.
SMILES,Pf growth 48h,AmpC no deterg,Pf growth 96h,HCV inh,AMA1 RON2 block,AmpC inh detg
COc1ccc(CNC(=O)C2CCCN(c3nn4c(=O)cc(C)nc4s3)C2)cc1 (configuration not stated),-14.4%,4.3%,9.28µM*,3.3%,-0.4%,-6.7%
O=C1CC(C(=O)Nc2ccccc2)C2(CCCC2)O1 (configuration not stated),6.4%,-8.5%,11.3%,7.0%,-11.1%,?
COc1ccc(-n2c(SCC#N)nc3ccccc3c2=O)cc1,-0.5%,-31.2%,?,3.3%,-4.7%,-5.1%
Fc1ccc(N2CCN(C(c3cccs3)c3nnnn3C3CCCC3)CC2)cc1 (configuration not stated),10.4µM*,2.2%,7.2%,-6.6%,-10.3%,-16.0%
COc1ccccc1NC(=O)CSc1nnc(Cc2cccs2)n1C,-17.2%,4.6%,49.0%,2.0%,27.5%,5.7%
COc1cccc(-n2cc(CNCc3c(C(=O)N(C)C)nc4ccc(Cl)cn34)cn2)c1,8.28µM*,18.4%,?,?,-3.7%,-5.8%
CCN(C(=O)c1cc2c(=O)n3ccccc3nc2n1CCCOC)C1CCCCC1,11.7µM*,109.5%,14.7µM*,2.0%,39.2%,1.5%
O=C(Cc1ccc(Cl)cc1Cl)Nc1ccc(OC(F)F)c(Cl)c1,3.1%,-35.0%,7.9%,?,29.5%,?
CCCCNc1c(N)n(CCC)c(=O)[nH]c1=O,14.2%,-13.2%,-10.8%,8.8%,19.8%,-0.4%
CC(C)(C)N1C(=O)c2ccccc2NC(=O)N1Cc1ccc(Br)cc1,.,-6.3%,8.28µM*,-0.8%,-0.7%,2.3%
Cc1cc(C)nc(Nc2nc3ccccc3[nH]2)n1,89.8%,5.3%,10.4%,39.7%,-0.5%,?
CCOC(=O)C1=C(c2ccccc2)NC(=S)NC1c1cc([N+](=O)[O-])ccc1OC (configuration not stated),11.7µM*,-59.1%,8.1%,-17.3%,-0.2%,-4.4%
Cc1cccc(N2CCN(CCCNC(=O)Cn3ncc4c([nH]c5ccccc54)c3=O)CC2C)c1 (configuration not stated),.,.,.,.,.,5.4%
CCC(=O)O[C@@]1(C(=O)CCl)C(C)CC2C3CCC4=CC(=O)C=C[C@@]4(C)[C@]3(F)C(O)C[C@]21C (some centres not stated),6.75µM*,.,3.38µM*,.,.,.
COC(=O)[C@@]1(Cc2ccc(F)cc2)[C@H]2c3cc(C(=O)N4CCCC4)n(CCF)c3C[C@H]2CN1C(=O)c1ccccc1,.,.,.,.,-3.2%,.
CCOC(=O)c1nnn(-c2nonc2N)c1-c1ccc(F)cc1,11.7µM*,146.1%,2.6%,11.3%,0.3%,1.6%
O=C(CN1CCN(C(=O)c2ccco2)CC1)Nc1cc(Cl)ccc1Cl,1.04µM*,5.5%,35.1%,-17.0%,-8.9%,-6.4%
Cc1cc(C)c(S(=O)(=O)N2CCN(C(=O)CCOc3ccccc3C)CC2)c(C)c1,13.1µM*,-20.6%,?,?,-1.0%[11.6 µM],?
CCn1c2ccccc2c2cc(/C=N/NC(=O)c3ccc(O)cc3)ccc21,?,-22.8%,12.8%,17.8µM*,-6.9%,-8.0%
COc1ccc(N2CCN(C(=O)CCc3cc(OC)c(OC)c(OC)c3)CC2)cc1,-16.5%,9.2%,?,-15.2%,-3.4%,-6.3%
Cc1ccc(-c2nnc3ccccc3c2C(=O)Nc2ccccc2F)cc1,.,.,.,.,.,2.0%
Nc1cc(=O)[nH]c2nnc(SCC(=O)Nc3cccc4ccccc34)n12,-5.2%,-14.9%,7.38µM*,2.9%,-1.3%,-0.8%
Cc1nc2ccc(C(=O)N/N=C/c3cc([N+](=O)[O-])ccc3O)cc2[nH]1,19.6%[5.75 µM],13.0%,-22.9%,3.0%,-43.8%,-9.1%
CC1=NN(C(=O)c2ccccc2Br)C(O)(c2ccc(Cl)cc2)C1 (configuration not stated),-1.0%,-13.9%,?,8.0%,111.0%,-4.7%
COc1ccc(/C=C2/C(=O)N=C(N)N2C)cc1OC,2.1%,2.9%,11.7µM*,4.2%,24.6%,0.6%
SMILES,Pf growth 48h,AmpC no deterg,Pf growth 96h,HCV inh,AMA1 RON2 block,AmpC inh detg
Cc1ccc(N2C(=O)C3N=NN(CC(=O)N4N=C(c5ccccc5)CC4c4ccccc4)C3C2=O)cc1 (configuration not stated),11.7µM*,-39.3%,-24.7%,14.0%,16.2%,-5.8%
CCOc1ccc(-n2c(=O)c3c4c(sc3n(CC(=O)NC(C)CC)c2=O)CCC4)cc1 (configuration not stated),.,.,.,.,.,21.7%
COc1ccc(C2=NN(C(=O)CN3CCCCC3)C(c3ccc(C)cc3)C2)cc1 (configuration not stated),?,75.9%,2.5%,-0.5%,-4.1%,-7.7%
COc1cccc(N2CC(NC(=O)c3ccc4c(c3)OCO4)CC2=O)c1 (configuration not stated),.,.,.,.,.,4.0%
CCOC(=O)N1C2=NC(C(=O)OC)=C(C(=O)OC)[C@@H]3N(C)c4ccccc4[C@]23C[C@H]1C(=O)OC,56.2%,103.6%,-10.8%,-0.9%,-14.3%,-0.5%
COc1ccc(CCNc2oc(Cc3cccc4ccccc34)nc2C#N)cc1OC,6.57µM*,93.9%,?,7.94µM*,?,-1.4%
CCOC(=O)N1CCC(c2cc(=O)n3[nH]cc(C(=O)OC)c3n2)CC1,-0.8%,7.94µM*,?,7.1%,7.2%,?
COC(=O)[C@H]1[C@H]2C[C@H]3c4[nH]c5ccccc5c4CCN3C[C@H]2CC[C@@H]1O,-4.5%,-11.9%,1.51µM*!,-11.4%,-6.3%,-4.9%
O=C1C(=O)N(C2CCN(C(=O)c3ccccc3Cl)CC2)CCN1Cc1ccc(F)cc1,.,.,.,.,.,-2.0%
COc1ccc(SC[C@H](Cc2ccccc2)N2CCN(C)CCC2=O)cc1,13.1µM*,111.0%,10.4µM*,6.1%,-4.2%,-1.1%
CCCN(C(=O)c1cc2c(=O)[nH]c3ccc(C)cc3c2s1)c1ccc(CC)cc1,.,.,.,.,.,11.3%
COC(=O)CSc1nnc(-c2cnccn2)n1C,-14.5%,-6.2%,.,17.0%,0.8%,-6.5%
O=C(Nc1ccc(S(=O)(=O)NCCc2ccccc2)cc1)c1ccco1,4.4%,-9.5%,.,-15.2%,-1.5%,-1.1%
Cc1c(C2Nc3ccccc3NC3=C2C(=O)CC(C)(C)C3)cnn1C (configuration not stated),?,-30.5%,5.86µM*,-8.0%,29.6%,-2.8%
COc1ccc(NC(=O)C2=C(C)Nc3ncnn3C2c2sccc2C)cc1 (configuration not stated),.,.,.,.,.,10.9%
CC(C)c1ccc(NC(=O)C(Cc2ccccc2)NS(=O)(=O)c2ccc3c(c2)CCC(=O)N3)cc1 (configuration not stated),.,.,.,.,.,15.0%
CCCC(c1nnnn1CC1CCCO1)N1CCN(c2cc(Cl)ccc2C)CC1 (configuration not stated),13.1µM*,97.3%,-0.6%,-19.6%,-22.5%,-12.3%
COc1ccc(Cn2c(NCC(C)C)nc3c2c(=O)n(C)c(=O)n3C)cc1,.,.,.,.,.,2.3%

# Assay outcomes as filed in PubChem.
